Screening results (PubChem BioAssay)
A selection: hits, their analogues and other compounds. The true share with any hit is near 12%.
Sfp inh – qHTS Assay for Inhibitors of Bacillus subtilis Sfp phosphopantetheinyl transferase (PPTase); 4'-phosphopantetheinyl transferase ffp (Bacillus subtilis), Q9F4F7; Biochemical Sfp PPTase activity, qHTS; Potency, µM, without a hit: largest response in the series, negative = inhibition, hits mostly inhibitors; 3.5% of 310,000 active; AID 1490, 2009;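 further: the enzyme is Sfp with the accession as filed and its product quenches rhodamine fluorescence; 0% = enzyme reaction without inhibitor and -100% = no enzyme wells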
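Step 1, compound plus 15 nM Sfp-PPTase, 15 min, room temperature. Step 2, add rhodamine-CoA (5 uM) and BHQ-2-YbbR (12.5 uM). Step 3, read 525/598 nm fluorescence at 0 and 30 min.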
JMJD2A Tudor inh – qHTS Assay for Inhibitors of JMJD2A-Tudor Domain | Lysine-specific demethylase 4A (Homo sapiens), O75164 | Potency, µM (series often up to 114 µM), for inactives: at the top dose activity change, negative = inhibition, usual class: inhibitors | AID 504339, 2011 | 4.4% of 390,000 active | AlphaScreen JMJD2A-Tudor / H3K4me3 peptide binding; further: on the % scale 0 is the no-effect control and ±100 the full control effect; nearly all actives have a fitted effect of over 50% in size
PLK1 PBD inh – qHTS for Inhibitors of PLK1-PDB (polo-like kinase 1 - polo-box domain): Primary Screen. Plk1 PBD binding of FITC phosphopeptide, fluorescence polarization. Potency, µM, inactives show max response, negative = inhibition, most hits filed as inhibitors. 2.8% of 360,000 active. AID 720504, 2013; further: series mostly up to about 57 µM; on the % scale 0 is the no-effect control and ±100 the full control effect; nearly all actives have a fitted effect of over 65% in size
BAZ2B inh – qHTS Assay for Inhibitors of BAZ2B. Bromodomain adjacent to zinc finger domain protein 2B (Homo sapiens), Q9UIF8. AlphaScreen BAZ2B-H3K14Ac peptide displacement. Potency, µM (series often up to 114 µM), for inactives: at the top dose activity change, negative = inhibition, most hits filed as inhibitors. 4.4% of 360,000 active. AID 504333, 2011; further: on the % scale 0 is the no-effect control and ±100 the full control effect; nearly all actives have a fitted effect of over 60% in size
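In this displacement format the biotinylated H3(5-23) peptide acetylated at Lys14 serves as ligand at 50 nM, with BAZ2B at 50 nM in PBS pH 7.4 containing 0.01% Tween-20. Donor and acceptor beads are 10 ug/mL final.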
HP1b chromo inh – HTS for Inhibitors of HP1-beta Chromodomain Interactions with Methylated Histone Tails; Chromobox protein homolog 1 (Homo sapiens), P83916; AlphaScreen HP1-beta / biotin-H3K9me3 peptide binding; Potency, µM (doses to about 114 µM), without a hit: top-dose activity change, negative = inhibition, usual class: inhibitors; 0.56% of 390,000 active; further: nearly all actives have a fitted effect of over 70% in size
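Compound inhibition of the preformed complex between 50 nM HP1-beta and 50 nM biotinylated H3K9me3 peptide was read by AlphaScreen. Buffer was PBS pH 7.4 with 0.01% Tween-20. Incubations ran 30 min at room temperature, with 10 ug/mL donor/acceptor beads.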
G9a inh – qHTS Assay for Inhibitors of Histone Lysine Methyltransferase G9a; 8.8% of 350,000 active; Potency, µM (series often up to 102 µM), inactives show at the highest dose activity, negative = inhibition, actives largely listed as inhibitors; Histone-lysine N-methyltransferase EHMT2 (Homo sapiens), Q96KQ7; G9a H3K9 monomethylation, AlphaScreen, 2 h; further: on the % scale 0 is the no-effect control and ±100 the full control effect; nearly all actives have a fitted effect of over 75% in size
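Methyltransferase reactions run at room temperature for 2 h (20 nM enzyme, 500 nM biotin-H3K9 peptide, 20 uM SAM) after a 15 min compound preincubation; product detected by AlphaScreen beads and anti-H3K9me1 antibody.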
The depositor's hits bear a star; ? = inconclusive; / = no result given; ! = a repeat was not active; [ ] = remark or other dose. The call rests on the fitted dose curve; in most records, active means well fitted curve in the direction sought with a large enough effect; inconclusive means small, poorly fitted or top-dose-only effect, or another doubt; inactive means no such curve, though single readings can be large; an effect the other way counts as inactive or inconclusive. Potency means the concentration at half of the fitted maximal effect.

SMILES	Sfp inh	JMJD2A Tudor inh	PLK1 PBD inh	BAZ2B inh	HP1b chromo inh	G9a inh
O=C(CSc1ccccn1)N/N=C/c1cc([N+](=O)[O-])ccc1O	17.3%	?	-4.4%	44.7µM*	59.1%	-4.3%[12.7 µM]
Cc1cccc(OCCCN2CCOCC2)c1C	-9.9%	25.1µM*	2.8%	?	?	/
O=C(COC(=O)c1cnccn1)Nc1ncc(Cl)cc1Cl	/	?	-28.7%	50.1µM*	-14.5%	28.2µM*
Cc1ccccc1OCC(=O)NC(=S)Nc1ccc(N2CCOCC2)c(Cl)c1	7.9%	-7.2%	-11.9%	5.9%	4.9%	?
Cn1cccc1C(=O)N1CCC2(CC1)CN(c1ccccn1)C2	5.3%	/	/	/	/	39.0%[12.7 µM]
Fc1ccc(OCCn2cnc(Cl)c2Cl)cc1	16.5%	-24.9%	-5.5%	-30.7%	-2.3%	-46.3%
CC1(C)CC(=O)C2=C(C1)NC(SCC(=O)Nc1ccccc1)=C(C#N)C2c1ccco1 (centres undefined)	5.4%	-34.9%	1.2%	-37.3%	1.5%	-1.4%[12.7 µM]
Cc1ccccc1/C=C/C(=O)c1ccc([N+](=O)[O-])o1	/	?	?	35.5µM*	?	-8.5%[2.33 µM]
CCc1cc(-c2n[nH]c(C)c2-c2ccc3c(c2)OCCO3)c(O)cc1O	6.2%	/	/	/	/	?
CO[C@@H]1COC(=O)C/C=C\[C@@H](C)[C@@H]2C=C[C@H](O)[C@@H](COC(=O)CCC[C@H]1C)O2	-1.6%	/	/	/	/	/
Cc1ccc(OCCCCCN2CCOCC2)c(Cl)c1	/	22.4µM*	-17.9%	/	50.1µM*	/
COc1cccc(OC)c1C(=O)NC(=S)Nc1ccc2c(c1)OCCO2	5.7%	?	-22.3%	-26.3%	-0.9%	56.2µM*
O=C(CSc1nnnn1C1CCCCC1)N1CCOCC1	12.6%	-14.1%	26.7µM*	-18.2%	-7.3%	13.5%
Cc1cccc([S+](=O)([O-])NC2CCN(C#N)CC2)c1	/	6.8%	/	/	/	/
Cc1n[nH]c(=O)nc1NCCc1ccccc1	0.2%	21.1%	-17.5%	-4.5%	16.1%	89.1µM*
CN1CCN(C(=O)c2ccc3c(=O)n(Cc4ccco4)c(=S)[nH]c3c2)CC1	-5.1%	12.6µM*	-6.8%	-5.1%	17.2%	44.7µM*
CCOc1ccc(NC(=O)CN(C)C(=O)CN2C(=O)NC3(CCCC3)C2=O)cc1OCC	/	-13.8%	0.3%	-6.5%	-11.1%	56.2µM*
COc1ccc(C(=O)N/N=C/c2ccc(OC)c(COc3ccc(F)cc3)c2)cc1	17.7%	-10.3%	-7.4%	-26.8%	8.0%	/
Cc1nnc(SCC2=C(C(=O)O)N3C(=O)C(NC(=O)COc4ccc(F)cc4)C3SC2)s1 (centres undefined)	/	-23.6%	?	?	5.8%	?
CC[N+]1=CN(c2ccccc2)C(C)=CC1(C)C	-12.4%	?	?	-7.2%	-11.1%	1.78µM*
COC(=O)c1c(NC(=O)Cc2ccccc2)sc2c1CC(C)(C)NC2(C)C	28.2µM*	-26.2%	23.8µM*	-7.9%	-9.1%	/
CC(C)CC(=O)Nc1ncc([N+](=O)[O-])s1	35.5µM*	-34.5%	10.6µM*	-13.8%	-31.8%	/
CCCCc1cn([C@@H](CCCCN)C(=O)N2CCNCC2)nn1	15.7%	56.2µM*	21.2µM*	?	34.7%	-0.6%[12.7 µM]
CCOC(=O)c1c(-c2ccccc2)oc2ccc(OCC(O)CNCCN(C)C)cc12 (centres undefined)	-29.9%	?	-2.8%	?	-15.4%	-0.4%[2.33 µM]
COc1cc(OC)cc(C(=O)NC(C(=O)NNC(=O)c2ccc(C)cc2)C(C)C)c1 (centres undefined)	/	-10.1%	-6.0%	2.3%	24.5%	10.1%[2.33 µM]
SMILES	Sfp inh	JMJD2A Tudor inh	PLK1 PBD inh	BAZ2B inh	HP1b chromo inh	G9a inh
COc1ccc(C(=O)NC(=S)Nc2ccc(N3CCOCC3)cc2)cc1Cl	-4.9%	25.1µM*	-0.7%	22.4µM*	?	25.1µM*
CC(=C\C(=O)O)/C(=C/c1ccc(C)o1)C(=O)O	4.47µM*	?	-28.1%	?	-34.0%	31.6µM*
S=c1[nH]nc(COc2ccccc2)n1/N=C/c1cccnc1	-5.0%	10µM*	?	-5.8%	-8.9%	1.78µM*
COc1ccc(CC(=O)Nc2ccc(C(C)=O)cc2)cc1	50.1µM*	-9.9%	-14.9%	?	43.5%	11.3%[12.7 µM]
CC(=O)Nc1nnc(SCc2cc(=O)c(OC(=O)c3ccccc3)co2)s1	10.4%	1.7%	3.8%	-12.1%	25.9%	-19.3%
CCn1c(NN)nc2sc3c(c2c1=O)CCC3	56.2µM*	?	-4.0%	2.9%	-22.0%	44.7µM*
COc1ccc(N2CCN(C(CNC(=O)C(=O)NCc3cccs3)c3ccco3)CC2)cc1 (centres undefined)	0.9%	-8.1%[11.4 µM]	?	?	-0.9%	39.8µM*
CCOC(=O)c1c(C)nn(-c2ccc(NC(=O)c3c(C)noc3C)cc2)c1C	6.8%	-10.6%	-9.3%	5.7%	14.8%	44.7µM*
O=C(O)c1c(Cl)c(Cl)c(Cl)c(Cl)c1-c1c2cc(I)c(=O)c(I)c-2oc2c(I)c(O)c(I)cc12	14.1µM*	/	/	/	/	1.78µM*
CC(=O)c1c(N2CCN(C)CC2)[nH]c(-c2ccccc2)nc1=S	-17.6%	79.4µM*	-12.1%	?	-3.6%	13.9%[0.0925 µM]
CNC1C(O)C2OC3OC(C)CC(=O)[C@@]3(O)O[C@H]2[C@H](NC)C1O (some centres undefined)	-1.8%	/	/	/	/	-19.1%[2.33 µM]
CCOC(=O)C(C(=O)OCC)C(C(=O)OCC)N1CCOCC1 (centres undefined)	22.4µM*	?	23.8µM*	2.0%	?	1.58µM*
CCN1CCCc2cc(CN(CCN3CCOCC3)C(=S)Nc3ccc(OC)c(OC)c3)ccc21	15.7%	-26.5%[11.4 µM]	-6.3%	-33.8%	30.2%	-6.8%[59 µM]
COc1cccc(-c2nc(CS(=O)CC(=O)NCCCOC(C)C)c(C)o2)c1 (centres undefined)	10.8%	-11.9%	-5.1%	9.6%	51.8%	44.7µM*
Cc1c(C(=O)N2CC(C)OC(C)C2)[nH]c2ccc(Br)cc12 (centres undefined)	12.5%	-26.8%	-5.2%	-25.3%	-0.6%	-9.3%
